Activity calls are given as the source filed them. The calls were made as follows: active = hit-call score of the fitted dose curve at least 0.9, where 1 is the maximum; inactive = score below 0.9.

Read-out in assay [1]: Vascular cell adhesion molecule 1 (VCAM1), VCAM1 (gene 7412)
Description: BSK_4H_VCAM1: BioMAP Diversity Plus: 4H Assay for Vascular cell adhesion molecule 1 (VCAM1) Biomarker Activity (AID 2283033).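 As to outcome: cell-surface VCAM-1 protein measured by ELISA.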 To be noted: primary human endothelial cells (HUVEC); actives raise or lower the signal. In a few lines: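 In this human endothelial (HUVEC) system, biomarker ELISA was run 24 h after compound addition, and total protein in parallel wells was assessed by SRB at 560 nm; DMSO served as negative control.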

Read-out in assay [2]: Interferon-gamma inducible Protein 10 (IP10), CXCL10 (gene 3627)
Description: BSK_BE3C_IP10: BioMAP Diversity Plus: BE3C Assay for Interferon-gamma inducible Protein 10 (IP10) Biomarker Activity (AID 2283034). To be noted: primary human bronchial epithelial cells; actives raise or lower the signal. In a few lines: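 BE3C cells (human bronchial epithelial, primary); 24 h exposure; ELISA for IP-10; DMSO-referenced bidirectional fit.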

Read-out in assay [3]: Monokine induced gamma interferon (MIG), CXCL9 (gene 4283)
Description: BSK_BE3C_MIG: BioMAP Diversity Plus: BE3C Assay for Monokine induced gamma interferon (MIG) Biomarker Activity (AID 2283035). To be noted: primary human bronchial epithelial cells; actives raise or lower the signal. In a few lines:
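hu bronchial epithelial 1° cells, 24 h cpd; MIG by ELISA; bidirectional fit, DMSO = baseline.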

Read-out in assay [4]: Transforming growth factor beta 1 (TGFb1), TGFB1 (gene 7040)
Description: BSK_BE3C_TGFb1: BioMAP Diversity Plus: BE3C Assay for Transforming growth factor beta 1 (TGFb1) Biomarker Activity (AID 2283036;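 as to outcome: TGF-b1 protein level measured by ELISA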). To be noted: primary human bronchial epithelial cells; actives raise or lower the signal. In short, it runs like this:
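TGF-b1 measured via ELISA, 24 h after chemical dosing of human bronchial epithelial cells (BE3C). Overt cytotoxicity assessed in parallel by SRB (0.1%, TCA-fixed, 560 nm); analysis bidirectional relative to DMSO.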

Read-out in assay [5]: Plasminogen activator inhibitor-1 (PAI1), SERPINE1 (gene 5054)
Description: BSK_BE3C_PAI1: BioMAP Diversity Plus: BE3C Assay for Plasminogen activator inhibitor-1 (PAI1) Biomarker Activity (AID 2283037). To be noted: primary human bronchial epithelial cells; actives raise or lower the signal. In a few lines: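 In this multiplexed primary-cell system, bronchial epithelial cells receive test chemical and are sampled at 24 h. PAI-1 is read by ELISA, with DMSO serving as negative control for bidirectional fitting.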

Read-out in assay [6]: urokinase plasminogen activator (uPA), PLAU (gene 5328)
Description: BSK_BE3C_uPA: BioMAP Diversity Plus: BE3C Assay for urokinase plasminogen activator (uPA) Biomarker Activity (AID 2283038).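 As to outcome: uPA protein level quantified by ELISA in cell cultures; uPA read one day after compound addition.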 To be noted: primary human bronchial epithelial cells; actives raise or lower the signal. In a few lines: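 Primary human bronchial epithelial cells, uPA measured by ELISA 24 h after dosing. Bidirectional change relative to DMSO; cytotoxicity checked in parallel cultures by sulforhodamine B total-protein staining.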

Read-out in assay [7]: Urokinase-type plasminogen activator receptor (uPAR), PLAUR (gene 5329)
Description: BSK_BE3C_uPAR: BioMAP Diversity Plus: BE3C Assay for Urokinase-type plasminogen activator receptor (uPAR) Biomarker Activity (AID 2283039).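 As to outcome: uPAR protein level measured by ELISA on the cells; cells exposed to compound for one day before measurement.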 To be noted: primary human bronchial epithelial cells; actives raise or lower the signal. In short, it runs like this:
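Chemically treated human bronchial epithelial cells (lung primary) are assayed for uPAR by ELISA after 24 h, with data fitted in both directions using DMSO as negative control.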

Read-out in assay [8]: Interleukin-6 (IL6), IL6 (gene 3569)
Description: BSK_CASM3C_IL6: BioMAP Diversity Plus: CASM3C Assay for Interleukin-6 (IL6) Biomarker Activity for (AID 2283040). To be noted: primary human coronary artery smooth muscle cells; actives raise or lower the signal.

Read-out in assay [9]: Tissue plasminogen activator (tPA), PLAT (gene 5327)
Description: BSK_BE3C_tPA: BioMAP Diversity Plus: BE3C Assay for Tissue plasminogen activator (tPA) Biomarker Activity (AID 2283041).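 As to outcome: tPA level quantified by ELISA one day after compound addition.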 To be noted: primary human bronchial epithelial cells; actives raise or lower the signal. In short, it runs like this: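 Using human lung primary bronchial epithelial cells, tPA was measured by ELISA 24 h after dosing; data fitted relative to DMSO.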

Read-out in assay [10]: Interleukin-8 (IL8), CXCL8 (gene 3576)
Description: BSK_CASM3C_IL8: BioMAP Diversity Plus: CASM3C Assay for Interleukin-8 (IL8) Biomarker Activity (AID 2283042).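 Also: IL-8 protein level quantified by ELISA.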 To be noted: primary human coronary artery smooth muscle cells; actives raise or lower the signal.

Usually AC50 stands for the concentration at which the activity in the assay is half-maximal. Consider `Cc1cc(Cl)ccc1N`, for which the outcome in assay [1], in assay [2], in assay [3], in assay [4], in assay [6] and in assay [7] was inactive. Further, the outcome in assay [8], in assay [9] and in [10] was inactive. For the same compound, in [5], the AC50 was 3.97 µM (active).
Regarding `CC(C)(COCC1CO1)COCC1CO1` (configuration not stated), the result in assay [1], in [2], in assay [3], in assay [4], in [5] and in [6] was inactive. Besides, the result in assay [7], in [8], in assay [9] and in assay [10] was inactive.
On to `c1ccc2sc(SNC3CCCCC3)nc2c1`, for which the result in assay [1], in assay [2], in [3], in [4], in [5] and in assay [6] was inactive. Moreover, the result in [7], in assay [8], in assay [9] and in assay [10] was inactive.
On to `Cc1ccc2nc3sc(=O)sc3nc2c1`, for which, in assay [1], the AC50 is 7.39 µM (active). The result in assay [2], in [3], in [4], in assay [5], in [6] and in assay [7] was inactive. In addition, the outcome in assay [8], in assay [9] and in assay [10] was inactive.
Turning to `Clc1cccc(Cl)c1Cl`, the outcome in assay [2], in [3], in assay [4], in assay [5], in [6] and in assay [7] was inactive. For the same compound, the result in assay [8], in [9] and in [10] was inactive.
`COc1ccccc1N`: the outcome in assay [2], in assay [3], in assay [4], in assay [5], in [6] and in assay [7] was inactive. In addition, the result in assay [8], in assay [9] and in assay [10] was inactive.
For `O=S(=O)(c1ccc(Cl)cc1)c1cc(Cl)c(Cl)cc1Cl`, the figures for the AC50 in [1] and in assay [2] were 20 µM (active) and 28.6 µM (active), respectively. For the same compound, the outcome in assay [3], in [4], in assay [5], in [6], in assay [7] and in assay [8] was inactive. Also, the result in assay [9] and in assay [10] was inactive.
In the case of `N#Cc1cccnc1`, the outcome in assay [1], in assay [2], in assay [3], in assay [4], in assay [5] and in [6] was inactive. In addition, the outcome in assay [7], in assay [8], in assay [9] and in [10] was inactive.
As for `OC(Cc1ccccc1Cl)(Cn1cncn1)C1(Cl)CC1` (configuration not stated), the outcome in assay [1], in assay [2], in assay [3], in [4], in assay [5] and in [6] was inactive. Moreover, the outcome in assay [7], in assay [8], in assay [9] and in assay [10] was inactive.
Consider `[Cl][Sn]([c]1ccccc1)([c]1ccccc1)[c]1ccccc1`, for which the concentration at half-maximal activity (AC50) in assay [1] was 0.0783 µM (active); in assay [2], 0.0935 µM (active); in [3], 0.209 µM (active); in assay [5], 0.992 µM (active); in assay [6] it was 0.27 µM (active); in assay [7], 0.27 µM (active). Also, the concentration at half-maximal activity (AC50) in assay [8] is 0.726 µM (active); in [9], 0.0792 µM (active); in assay [10], 0.499 µM (active). For the same compound, the result in [4] was inactive.
As for `O=S(=O)(C(Cl)(Cl)Cl)C(Cl)(Cl)Cl`, the AC50 in assay [1] is 1.43 µM (active); in assay [2] it was 2.86 µM (active); in assay [3] it was 7.75 µM (active); in assay [4] it was 9.08 µM (active); in assay [5] it was 3.87 µM (active); in [6], 5.31 µM (active). The AC50 in assay [7] was 7.21 µM (active); in assay [8] it was 1.61 µM (active); in assay [9], 4.81 µM (active); in assay [10], 1.69 µM (active).
In the case of `CN(C)C(=S)S`, the outcome in [1], in assay [5], in [7], in [8] and in [10] was inactive. In addition, the AC50 is 28.7 µM (active) in [2]; 23.1 µM (active) in assay [3]; 20 µM (active) in [4]; 30.2 µM (active) in [6]; 9.34 µM (active) in assay [9].
Take `CCOP(=O)(OCC)OC(=CCl)c1ccc(Cl)cc1Cl`: the AC50 in assay [1] was 32 µM (active). The result in assay [2], in assay [3], in assay [4], in assay [5], in [6] and in [7] was inactive. The outcome in assay [8], in assay [9] and in assay [10] was inactive.
As for `O=C(CCl)NCO`, the result in assay [2], in assay [3], in assay [4], in assay [5], in assay [6] and in [7] was inactive. In addition, the outcome in assay [8], in [9] and in assay [10] was inactive.
As for `c1ccc(-c2cccc(-c3ccccc3)c2)cc1`, the AC50 was 14 µM (active) in assay [1], 14.4 µM (active) in assay [2] and 6.98 µM (active) in [9]. The result in [3], in assay [4], in assay [5], in assay [6], in assay [7] and in assay [8] was inactive. Further, the outcome in [10] was inactive.
Turning to `Cc1cccc(OP(=O)(Oc2cccc(C)c2)Oc2cccc(C)c2)c1`, the result in assay [1], in [2], in assay [3], in assay [4], in assay [7] and in [8] was inactive. For the same compound, the outcome in [10] was inactive. Besides, the AC50 in assay [5] was 2.76 µM (active); in assay [6], 0.016 µM (active); in assay [9], 0.677 µM (active).

These data come from PubChem BioAssay (EPA / NIEHS).
